# Source: PubChem BioAssay (Sanford-Burnham Center for Chemical Genomics)
# APOBEC3A inh = APOBEC3A ssDNA deaminase inhibitors, primary screen, selectivity assay for APOBEC3G inhibitor project, biochemical, FAM/TAMRA oligo cleavage fluorescence | DNA dC->dU-editing enzyme APOBEC-3A (Homo sapiens), P31941 | recombinant A3A, FAM/TAMRA ssDNA deamination fluorescence | inhibition, % at 20 µM | hit rate 0.41% among 330,000;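 active = at least 40% inhibition at 20 µM here, with at most 30% in a related deaminase screen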;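 note: plate controls were A3A with DMSO for no effect and wells lacking A3A enzyme for full effect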
# Target sequence (P31941 whole entry, looked up): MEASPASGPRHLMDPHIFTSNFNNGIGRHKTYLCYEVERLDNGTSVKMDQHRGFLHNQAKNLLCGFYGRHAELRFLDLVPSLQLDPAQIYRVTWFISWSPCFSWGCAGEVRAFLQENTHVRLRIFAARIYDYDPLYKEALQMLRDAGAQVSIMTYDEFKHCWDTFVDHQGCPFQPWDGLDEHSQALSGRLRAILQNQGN
# H9c2 protect = cardioprotection against H2O2-induced cell death, primary screen, uHTS, H9c2 cells, ATPLite luminescence; H9c2 cardiomyocytes, H2O2 injury protection, 2 h; protection from H2O2 cell death, % at 20 µM; hit rate 0.63% among 360,000; AID 588492, 2011;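 active = compounds giving at least 50% protection of heart cells from peroxide-induced death in the single-dose screen, raw or plate-pattern-corrected value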;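 note: 0% = DMSO wells with peroxide and 100% = DMSO wells without peroxide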
# PfGluPho inh = PfG6PD enzyme inhibitors, primary screen, biochemical, fluorescence intensity, uHTS | hit rate 0.78% among 350,000 | inhibition, % at 20 µM | PfGluPho enzyme, NADPH resazurin-diaphorase fluorescence;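 active = inhibition reaching at least a set limit at 20 µM in the primary screen, cut at about 59% in these data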;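 note: 0% = DMSO wells with substrate and 100% = DMSO wells lacking glucose-6-phosphate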
# APOBEC3G inh = APOBEC3G DNA deaminase inhibitors, primary screen, biochemical, fluorescence, single-stranded DNA substrate, uHTS; recombinant A3G, ssDNA deamination FAM/TAMRA fluorescence; inhibition, % at 20 µM; hit rate 0.28% among 330,000;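 active = inhibition of at least 40% at 20 µM, with no more than 30% in the related APOBEC3A deaminase screen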;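 note: plate controls were DMSO wells with A3G for no effect and wells lacking A3G enzyme for full effect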
# Target sequence (Q9HC16 whole entry, looked up): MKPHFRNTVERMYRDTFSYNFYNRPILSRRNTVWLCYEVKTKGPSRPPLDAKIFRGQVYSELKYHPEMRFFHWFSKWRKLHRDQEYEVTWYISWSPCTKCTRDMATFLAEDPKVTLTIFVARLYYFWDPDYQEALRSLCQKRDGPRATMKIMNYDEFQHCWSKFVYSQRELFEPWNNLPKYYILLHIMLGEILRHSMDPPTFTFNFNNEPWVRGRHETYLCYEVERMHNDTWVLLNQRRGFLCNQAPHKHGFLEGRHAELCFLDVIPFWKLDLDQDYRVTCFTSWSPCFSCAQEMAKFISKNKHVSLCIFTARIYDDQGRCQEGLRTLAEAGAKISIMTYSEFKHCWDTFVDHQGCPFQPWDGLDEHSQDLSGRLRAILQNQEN
# NadD inh = inhibitors of S. aureus NadD, primary screen, biochemical, colorimetric, uHTS; Nicotinate-nucleotide adenylyltransferase NadD (Staphylococcus aureus N315); AID 602399, 2012; hit rate 0.78% among 360,000; purified NadD enzyme, colorimetric absorbance read-out; inhibition, % at 20 µM; in the data active = inhibition above about 26%
# H9c2 TAG inh = inhibitors of triacylglycerol accumulation, primary screen, cell-based, uHTS, fluorescence, H9c2. H9c2 cells, Nile Red lipid (TAG) fluorescence; cells loaded with 200 µM oleic acid. hit rate 0.66% among 230,000. inhibition, % at 12.5 µM;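 active = pattern-corrected inhibition of lipid staining of at least 50% with the nuclear-stain viability signal not falling by more than 50%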;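 note: 0% = DMSO wells and 100% = triacsin C control wells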
# PfGluPho conf = PfG6PD inhibitors, hit retest, confirmation, biochemical, fluorescence intensity, single concentration; AID 504753, 2011; hit rate 34% among 2,400; shares compounds with PfGluPho inh; inhibition, % at 20 µM; recombinant PfGluPho, NADPH-diaphorase-resazurin fluorescence;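 active = inhibition of at least 50% at 20 µM in any single replicate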;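 note: 0% = DMSO with substrate and 100% = DMSO lacking glucose-6-phosphate substrate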
# Diaphorase 10uM = diaphorase inhibitors and chemical oxidizers, confirmation, counter-screen for P. falciparum G6PD inhibitor project, biochemical, fluorescence intensity, 10 µM NADPH. shares compounds with PfGluPho inh. diaphorase-coupled resazurin reduction, NADPH 10 uM. inhibition, % at 20 µM. hit rate 39% among 820. AID 504862, 2011;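 active = average inhibition reaching 50% or more with the compound at 20 µM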;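 note: resorufin red fluorescence formed as diaphorase reduces resazurin using NADPH; 0% = DMSO with enzyme and 100% = DMSO without enzyme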
# Diaph ctr 30uM = diaphorase inhibitors and chemical oxidizers, confirmation, counter-screen for P. falciparum G6PD inhibitor project, biochemical, fluorescence intensity, 30 µM NADPH | shares compounds with PfGluPho inh | Diaphorase/resazurin coupled assay, resorufin fluorescence | inhibition, % at 20 µM | hit rate 29% among 820 | AID 504863, 2011;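 active = inhibition averaging 50% or more, tested at 20 µM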;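 note: 0% = DMSO with enzyme and 100% = DMSO wells lacking diaphorase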
# Active calls of the source: *; / = not tested or not shown. Rows were chosen to be rich in hits. Some 2.9% of all compounds tested hit in one or more screens of this group.
SMILES,APOBEC3A inh,H9c2 protect,PfGluPho inh,APOBEC3G inh,NadD inh,H9c2 TAG inh,PfGluPho conf,others
O=C1Nc2cc(C(=O)NCCCN3CCCC3)ccc2S/C1=C\c1ccccc1,1,-2,105*,6,2,/,98*,Diaphorase 10uM=-5;Diaph ctr 30uM=-16
O=[N+]([O-])c1cccc(NC(=S)NCc2ccncc2)c1,0,-4,79*,-1,5,7,5,
O=C(O)c1ccccc1C(=O)c1ccc2c(c1)N(Cc1cccc(F)c1)C(=O)CO2,0,-5,93*,-1,-2,-8,58*,Diaphorase 10uM=58*;Diaph ctr 30uM=52*
Cc1nc2sc3c(c2c(=O)[nH]1)CCC3,3,40,6,1,-2,4,/,
COc1cc(C2Nc3ccc4ncccc4c3C3=C2C(=O)CCC3)cc(OC)c1O (stereo unspecified),-3,1,69*,3,-1,13,29,
CCN(CC)c1ncnc2c1cnn2Cc1ccc(Cl)cc1,5,12,9,-7,-9,-9,/,
CNC(=S)N/N=C/c1c(C(=O)OC)cnn1-c1ccc(F)cc1F,-6,6,68*,-10,-1,15,23,
CCCC(=O)N1CCc2cc(OC)c(OC)cc2C1COc1ccccc1OC (stereo unspecified),-2,-3,-7,-2,-1,/,/,
O=C(C1=C(c2ccccc2)C(=O)c2ccccc2C1=O)c1ccccc1,/,-12,116*,/,-6,-27,79*,Diaphorase 10uM=84*;Diaph ctr 30uM=81*
O=C(Nc1ccc2nc(-c3ccc(Br)o3)[nH]c2c1)c1ccco1,-2,34,70*,-8,-4,20,28,
O=C1/C(=C/c2ccccc2O)SC(=S)N1Cc1cccnc1,-5,-6,62*,-8,6,-4,-9,
CCOc1cccc(-c2c(C(=O)N/N=C(\C)c3cccnc3)nnn2-c2nonc2N)c1,-3,4,19,-7,-1,/,/,
Cc1ccsc1/C=N/NC(=O)c1nnn(-c2nonc2N)c1-c1ccc2c(c1)OCO2,-2,10,66*,-6,13,/,32,
CCOc1ccccc1/C=N/NC(=O)c1ccc(Cn2cc([N+](=O)[O-])cn2)o1,-3,20,61*,-4,3,11,35,
O=C(Nc1nc(-c2ccco2)cs1)c1ccccc1,-1,13,28,1,10,23,/,
CCOC(=O)C(C)Sc1nc(-c2cccs2)ccc1C#N (stereo unspecified),4,-9,78*,-1,-6,/,2,
O=C(COC(=O)/C=C/c1ccco1)NCc1ccccc1Cl,-2,3,7,-4,-1,12,/,
CN(CC(=O)Nc1ccc(Cl)c(Cl)c1)C(=O)C1CCC1,-4,0,75*,-6,-2,-36,27,
CN(C)c1cccc2c1c(NC(=O)c1ccc(F)cc1)nn2C,-4,0,74*,2,2,6,57*,Diaphorase 10uM=24;Diaph ctr 30uM=26
O=C(CN1CCN(c2ccc(C(F)(F)F)cn2)CC1)Nc1ccc2c(c1)OCO2,10,-5,0,-3,-4,0,/,
CC(C)OCCCN1C=C2C(=O)C(C)(OC(=O)CCc3ccccc3)C(=O)C=C2C=C1c1ccc(C#N)cc1 (stereo unspecified),-1,/,81*,-12,/,/,27,
CC(C)CN1CN(Cc2ccccc2)CNC1=S,1,3,-15,0,-3,/,/,
O=[N+]([O-])c1ccc(Sc2cccc3cccnc23)cc1,-3,-4,114*,-8,1,/,83*,Diaphorase 10uM=77*;Diaph ctr 30uM=72*
O=S(=O)(N=C1C=CC(=NS(=O)(=O)c2ccccc2)c2ccccc21)c1ccccc1,/,-23,62*,/,33*,-9,35,
Cc1c(/C=C/C(=O)c2ccc(Cl)s2)cnn1C,-3,-6,60*,-6,5,13,52*,Diaphorase 10uM=63*;Diaph ctr 30uM=39
SMILES,APOBEC3A inh,H9c2 protect,PfGluPho inh,APOBEC3G inh,NadD inh,H9c2 TAG inh,PfGluPho conf,others
COc1ccc2c(c1)cc(C(=O)N[C@@H](Cc1ccccc1)C(=O)O)n2C,-5,1,-14,-6,-2,/,/,
CC1(C)CC2CC(C)(CN2C(=O)c2ccc([N+](=O)[O-])cc2[N+](=O)[O-])C1 (stereo unspecified),-2,5,-1,-9,2,-3,/,
C#CCOCCOCCOCCNc1nc(N2CCN(C(=O)Cn3cc(CCCN=C(N)N)nn3)CC2)nc(N2CCN(C(=O)[C@H](CCCCN)n3cc(CCCC)nn3)CC2)n1,3,1,8,-1,-1,-8,/,
O=C(NCc1cccc(F)c1)c1cccc2c1C(=O)c1ccc(N3CCOCC3)cc1S2(=O)=O,1,26,4,-4,8,-8,/,
O=C(COC(=O)c1cc[n+]([O-])cc1)Nc1ccc([N+](=O)[O-])cc1Cl,-1,2,9,-1,3,10,/,
O=C1c2ccccc2-c2onc3c(N4CCN(CCO)CC4)cc(N4CCN(C(=O)c5ccco5)CC4)c1c23,3,47,75*,4,24,/,35,
CC(Nc1cc(N2CCN(S(C)(=O)=O)CC2)ccc1[N+](=O)[O-])c1ccccc1 (stereo unspecified),-4,2,60*,-10,-8,5,25,
N#CC1=C(N)Oc2c(O)cc3ccccc3c2C1c1ccsc1 (stereo unspecified),-2,58*,92*,-11,11,5,69*,Diaphorase 10uM=64*;Diaph ctr 30uM=50
O=[N+]([O-])c1ccc(Sc2ccncn2)c([N+](=O)[O-])c1,/,-19,18,/,-6,14,/,
O=C(O)c1cccc(N2C(=O)C=CC2=O)c1,/,2,76*,/,3,-6,76*,Diaphorase 10uM=14;Diaph ctr 30uM=13
CCC(=O)NC(c1cc(Cl)c2cccnc2c1O)C(C)C (stereo unspecified),2,42,-7,-10,0,38,/,
O=C(CSCc1ccc(Cl)cc1)N/N=C/c1ccco1,6,12,60*,-1,3,-17,25,
CCC(=O)c1c[nH]c(C(=O)N2CCN(c3ccccc3)CC2)c1,0,3,-5,-3,-1,/,/,
COc1cc(OC)c(C2CC(=O)N3CN(C)CSC3=C2C#N)cc1OC (stereo unspecified),2,0,61*,12,-5,5,34,
Oc1ccc(/C=N/N2CCOCC2)c(O)c1O,-1,-2,87*,-5,0,12,48,
